# About 83,000 compounds went through this panel and 20% of them were active in at least one assay; those are over-represented in the sample as a whole.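 Assay: single dose, 48 h. Readout: percent growth (0 = no net growth; negative = cell death). Active: <10.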 The source made the active and inactive calls.
# System: A498 renal
# Assay: NCI-60 one-dose screen, 48 h (100 = growth as untreated, 0 = no growth, -100 = all killed)
# Conditions: 10 µM unless noted
row,Structure (SMILES),growth
1,C=C(C)[C@@H]1CC[C@]2(C(=O)N[C@H](CO)Cc3ccccc3)CC[C@]3(C)[C@H](CC[C@@H]4[C@@]5(C)CCCNC(C)(C)[C@@H]5CC[C@]43C)[C@@H]12,-97.9% (active)
2,O=C1c2cccc3c(-c4ccc5c(c4)ncn5C4CCCCC4)ccc(c23)C(=O)N1CCO,103% (inactive)
3,O=C(/C(=C\c1ccc([N+](=O)[O-])cc1)S(=O)Cc1ccc(F)cc1)c1ccc(F)cc1 (configuration not stated),82.2% (inactive)
4,NNC(=O)c1ccc(-n2nc(-c3ccccc3)c3ccccc32)cc1,75% (inactive)

# System: CCRF-CEM leukemia
# Assay: as above
# Conditions: 10 µM unless noted
row,Structure (SMILES),growth
1,NC(=O)CSSCC(N)=O,88.3% (inactive)
2,C=C(C)[C@@H]1CC[C@]2(C(=O)N3CCN(C)CC3)CC[C@]3(C)[C@H](CC[C@@H]4[C@@]5(C)CC[C@H](O)C(C)(C)[C@@H]5CC[C@]43C)[C@@H]12,-36.6% (active)
3,O=C1Nc2cc(Cl)ccc2/C1=C\c1c(-c2ccc(F)cc2)nc2ccccn12,7.67% (active)
4,CCc1ccc(-c2cn3ccnc3c(-c3ccc4ncn(Cc5ccccc5)c4c3)n2)cc1,50.3% (inactive)
5,CCOC(=O)c1cc(C(=O)c2ccc(OC)c(OC)c2)n2ccc(/C=C/c3cc[n+](CC(=O)c4ccc(OC)c(OC)c4)cc3)cc12,85.7% (inactive)
6,COc1cc(/C=C\c2cc(OC)c(OC)c(OC)c2)cc(NC(=O)/C=C/c2cc(OC)c(OC)c(OC)c2)c1OC,25.8% (inactive)
7,CN1C(N2CCN(S(=O)(=O)c3ccccc3)CC2)=NS(=O)(=O)c2ccccc21,118% (inactive)
8,O=C1Nc2ccccc2/C1=C\c1c(-c2ccc(F)cc2)nc2ccccn12,67.9% (inactive)
9,OCc1cnc2ccccc2c1NC1CCCCCC1,85.1% (inactive)
10,Oc1c(Cl)cc(Cl)c(Cl)c1CNCCNCc1c(O)c(Cl)cc(Cl)c1Cl,4.31% (active)
11,CN1[C@@H]2CC[C@H]1/C(=C\c1ccccc1)C(=O)/C2=C/c1ccccc1,16.1% (inactive)
12,O=C1c2c(c3c4cccc(F)c4[nH]c3c3ccc4ccccc4c23)C(=O)N1O,7.09% (active)
13,CN(C)CCC(=O)c1ccc([N+](=O)[O-])cc1,97.2% (inactive)
14,Cc1ccc(-c2nc3ccccn3c2/C=C2/C(=O)Nc3cc(Cl)ccc32)cc1,56.2% (inactive)
15,CC(=O)[C@@H]1CC[C@]2(C(N)=O)CC[C@]3(C)[C@H](CC[C@@H]4[C@@]5(C)CCCNC(C)(C)[C@@H]5CC[C@]43C)[C@@H]12,88.3% (inactive)
16,CC(C)N1C(=O)S/C(=C2/SC(=O)N(C(C)C)C2=O)C1=O,38.9% (inactive)
17,NS(=O)(=O)c1ccc(CCN2C(=O)C3C(C2=O)C2(Cl)C(Cl)=C(Cl)C3(Cl)C2(Cl)Cl)cc1 (configuration not stated),49.6% (inactive)
18,Nc1c(S(=O)(=O)O)cc2c3c(cccc13)C(=O)OC2=O,102% (inactive)
19,O=C(CCN1CCCC1)c1ccc([N+](=O)[O-])cc1,103% (inactive)

row,Structure (SMILES),growth
1,O=C1Nc2ccc(F)cc2/C1=C\c1c(-c2ccccc2)nc2ccccn12,57.7% (inactive)
2,O=Cc1ccc(-c2cn3ccnc3c(-c3ccc4ncn(Cc5ccccc5)c4c3)n2)cc1,22.1% (inactive)
3,N#C/C(=C\c1ccc(C(F)(F)F)cc1)c1cc2ccccc2[nH]1,98.1% (inactive)
4,O=C1c2cccc3c(-c4ccc5c(c4)ncn5C4CCCCC4)ccc(c23)C(=O)N1c1nc2ccccc2s1,83% (inactive)
5,Cc1cccc(-c2cn3ccnc3c(-c3ccc4ncn(Cc5ccccc5)c4c3)n2)c1,78.9% (inactive)
6,CCOC(=O)C1=C(CCl)NC(=O)NC1c1ccc2c(c1)OCO2 (configuration not stated),10.8% (inactive)
7,CCCN1[C@@H]2CC[C@H]1/C(=C\c1ccc(OC)c(OC)c1)C(=O)/C2=C/c1ccc(OC)c(OC)c1,30.6% (inactive)
8,COc1ccc(C(=O)C2C(C#N)C(C#N)C3c4ccccc4C=CN23)cc1 (configuration not stated),82.5% (inactive)
9,O=C(C[n+]1cccc2ccccc21)c1ccc(O)c(O)c1,-13.8% (active)
10,COc1ccc(C(=O)c2nc3ccccc3n2CC(=O)c2ccc(F)cc2)cc1,79.6% (inactive)
11,CC(=O)[C@@H]1CC[C@]2(CO)CC[C@]3(C)[C@H](CC[C@@H]4[C@@]5(C)CCCNC(C)(C)[C@@H]5CC[C@]43C)[C@@H]12,103% (inactive)
12,NS(=O)(=O)c1ccc(CCN2C(=O)C=CC2=O)cc1,99% (inactive)
13,Nc1ccccc1NC(=O)c1ccc(-n2nc(-c3ccccc3)c3ccccc32)cc1,9.38% (active)
14,N#CC1C(C#N)C2c3ccccc3C=CN2C1C(=O)c1ccc(Br)cc1 (configuration not stated),99.2% (inactive)
15,O=C(CNCCN1CCOCC1)N1c2cccc3cccc(c23)N(C(=O)CNCCN2CCOCC2)C1c1cn(-c2ccccc2)nc1-c1cccc([N+](=O)[O-])c1,17.5% (inactive)
16,C=C(C)[C@@H]1CC[C@]2(C(=O)N[C@H](CO)Cc3ccccc3)CC[C@]3(C)[C@H](CC[C@@H]4[C@@]5(C)CCCNC(C)(C)[C@@H]5CC[C@]43C)[C@@H]12,-46.7% (active)
17,O=C1c2cccc3c(-c4ccc5c(c4)ncn5C4CCCCC4)ccc(c23)C(=O)N1CCO,79% (inactive)
18,O=C(/C(=C\c1ccc([N+](=O)[O-])cc1)S(=O)Cc1ccc(F)cc1)c1ccc(F)cc1 (configuration not stated),0.265% (active)
19,NNC(=O)c1ccc(-n2nc(-c3ccccc3)c3ccccc32)cc1,37.2% (inactive)

# Reference: PubChem BioAssay (NCI)
